Pf gametocyte – inhibitors of late stage P. falciparum gametocyte viability; P. falciparum stage V gametocytes, ATP luminescence, 24 h; inhibition, % at 10.9 µM; 150,000 tested, 0.065% active;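 active = inhibition above the mean plus 3 SD of compounds within the control limits, set per campaign, cut at about 38% in these data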;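 note: 0% = DMSO wells and 100% = medium only without gametocytes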
EP2 mod – modulators of human EP2 prostaglandin E2 receptor. P43116. 260,000 tested, 0.83% active. AID 940. EP2-expressing cells, cAMP HTRF FRET, PGE2 co-stimulation. induction, % at 25 µM;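 active = compounds whose cAMP rise, as percent of the full-agonist control response, exceeds 60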;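 note: rat C6 glioma line stably carrying human EP2 under a CMV promoter; the protocol text gives 20 µM as final concentration; 100% = response of wells given 1 µM PGE2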
Target sequence (P43116 whole entry, looked up): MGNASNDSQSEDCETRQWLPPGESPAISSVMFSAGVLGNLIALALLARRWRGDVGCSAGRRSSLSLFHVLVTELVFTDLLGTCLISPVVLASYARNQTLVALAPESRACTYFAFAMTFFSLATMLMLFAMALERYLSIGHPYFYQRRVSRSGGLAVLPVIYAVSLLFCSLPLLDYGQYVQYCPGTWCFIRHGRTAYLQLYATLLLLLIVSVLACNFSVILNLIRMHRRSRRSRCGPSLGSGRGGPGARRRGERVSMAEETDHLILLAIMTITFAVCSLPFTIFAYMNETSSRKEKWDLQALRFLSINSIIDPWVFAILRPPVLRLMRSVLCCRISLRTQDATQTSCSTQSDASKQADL
S1P3 antagonist – blocks the human S1P3 receptor; Q99500; CHO S1P3 NFAT-BLA reporter, FRET fluorescence, antagonist mode; inhibition, % at 4.98 µM; 170,000 tested, 0.27% active; AID 485;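 active = inhibition above the plate cutoff, the mean inhibition of test wells on that plate plus 3 SD, cut at about 28% in these data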;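 note: cells challenged with S1P at its EC80 of 0.8 µM; blue over green emission ratio from cleaved BLA substrate after 4 h stimulation; 0% = S1P-stimulated wells and 100% = unstimulated DMSO-only wells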
Target sequence (Q99500 whole entry, looked up): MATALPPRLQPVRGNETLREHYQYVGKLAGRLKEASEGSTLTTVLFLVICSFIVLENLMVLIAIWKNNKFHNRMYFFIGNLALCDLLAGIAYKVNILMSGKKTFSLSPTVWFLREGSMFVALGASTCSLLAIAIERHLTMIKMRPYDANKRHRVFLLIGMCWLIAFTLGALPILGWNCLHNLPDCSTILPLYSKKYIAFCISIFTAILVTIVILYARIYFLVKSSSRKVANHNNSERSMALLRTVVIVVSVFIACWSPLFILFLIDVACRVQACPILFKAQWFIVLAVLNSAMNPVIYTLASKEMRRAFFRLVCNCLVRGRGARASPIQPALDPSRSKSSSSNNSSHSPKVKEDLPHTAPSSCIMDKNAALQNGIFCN
S1P4 ag – agonists of human S1P4 receptor | O95977 | S1P4-expressing cell line, agonist reporter assay | activation, % at 4.98 µM | 220,000 tested, 0.35% active; in the data active = activation above about 11%;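 note: 0% = DMSO vehicle and 100% = reference agonist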
S1P4 antagonist – human S1P4 receptor antagonism; S1P4-expressing cells, antagonist mode, reporter read-out; inhibition, % at 4.98 µM; 220,000 tested, 0.26% active; in the data active = inhibition above about 29%;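 note: 0% = wells stimulated with agonist and 100% = vehicle wells without agonist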
PGE2 EP2 inh – inhibitors of human EP2 prostaglandin E2 receptor; P43116; C6 glioma cells expressing human EP2, cAMP TR-FRET; cells stimulated with saturating PGE2; inhibition, % at 25 µM; 260,000 tested, 0.52% active;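 active = percent inhibition above 40 after rounding to a whole number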;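 note: rat C6 glioma host cells with rolipram phosphodiesterase inhibitor present; the protocol text gives 20 µM as final concentration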
* marks the source's active call; other numbers are inactive results; nt = no result given. Most compounds without a hit are left out; they make up all but 1.9% or so of the library.

SMILES | Pf gametocyte | EP2 mod | S1P3 antagonist | S1P4 ag | S1P4 antagonist | PGE2 EP2 inh
Cn1c2ccc(F)cc2c2ncn(CC3CCCO3)c(=O)c21 (stereo not drawn) | 3 | -30 | 6 | 1 | -2 | 5
CCn1c2cc(C)oc2c2cnn(CC(=O)N(Cc3ccncc3)C3CC3)c(=O)c21 | nt | 5 | nt | nt | nt | nt
CC(=O)Nc1ccc2c(c1)/C(=C/c1ccc([N+](C)(C)C)cc1)c1ccccc1-2 | nt | -24 | nt | nt | nt | 48*
CCn1c(CCCc2nc3c([nH]2)c(=O)n(C)c(=O)n3C)nc2c1c(=O)n(C)c(=O)n2C | nt | -4 | nt | nt | nt | 45*
CCCn1c(=O)c(C(=O)Nc2ccccc2OC)c(O)c2ccccc21 | nt | 67* | nt | nt | nt | 14
O=C(N/N=C/c1cccc(O)c1)c1cc(-c2ccc3c(c2)OCO3)n[nH]1 | -1 | -77 | -19 | 1 | -9 | 64*
CCN(CC)C(=O)c1sc(NC(=O)c2ccoc2C)c(C(=O)OC)c1C | nt | 2 | 12 | 0 | 6 | 17
O=C(C[n+]1ccc2ccccc2c1)c1ccc2ccc3ccccc3c2c1 | nt | 24 | nt | nt | nt | 59*
CCc1ccc(/C=C2\Oc3ccc(C(=O)OC)cc3C2=O)cc1 | 2 | 22 | 11 | 2 | -19 | 5
CCc1ccc(C(=O)Nc2ccc(OC)c(S(=O)(=O)N3CCOCC3)c2)cc1 | 0 | -14 | -7 | 0 | 1 | 5
COC(=O)c1cc(NC(=O)c2ccco2)ccc1Cl | nt | -73 | nt | nt | nt | 10
CC(C)(Oc1ccc(-c2ccco2)cc1)C(=O)O | nt | 23 | nt | -1 | -17 | 13
COC(=O)NCC(c1cccnc1)N1CCN(c2ccccc2F)CC1 (stereo not drawn) | nt | -8 | 102* | 1 | -10 | 6
COC(=O)CSc1nnc(-c2cccnc2)n1-c1ccc(C)cc1C | nt | 6 | nt | nt | nt | 14
COc1cc(C=O)c(Br)cc1OCC(=O)NCCc1ccccc1 | -27 | -35 | -23 | -1 | 1 | 4
Cc1noc(C)c1CSc1nc2[nH]ncc2c(=O)n1-c1ccccc1 | -8 | 31 | 3 | -2 | -12 | 22
COc1cc2c(cc1O)[C@@H](c1cc(O)c(O)c(OC)c1)[C@](O)(C(=O)O)[C@@H](CO)[C@@H]2O | nt | 7 | nt | nt | nt | 54*
Cc1ccc(CN2CCN(Cc3ccc(C)o3)[C@@H](C)C2)o1 | nt | 12 | nt | nt | nt | 43*
COc1cc(SC#N)ccc1N=Cc1c(O)n(-c2cccc(C)c2)c(=O)[nH]c1=O | nt | -65 | nt | nt | nt | 16
O=c1cc(-c2ccccc2Cl)oc2c(NS(=O)(=O)c3cc(Cl)cc(Cl)c3O)ccc(O)c12 | nt | 8 | -19 | 0 | 5 | 45*
CC(C)C1=C[C@@]23CC[C@@H]4[C@](C)(CCC[C@@]4(C)C(=O)O)[C@@H]2C[C@@H]1[C@H](C(=O)O)[C@@H]3C(=O)O | nt | 5 | nt | nt | nt | 50*
Cc1nc2c(c(=O)[nH]1)CN(Cc1ccc(N3CCCC3)c(F)c1)CC2 | nt | -35 | nt | nt | nt | 10
O=C(c1nc2ccc([N+](=O)[O-])cc2[nH]c1=O)[C@@H](O)c1ccc2c(c1)OCO2 | nt | 17 | nt | nt | nt | 50*
C[C@@H]1CC[C@H]2[C@H](C)[C@@H]3[C@@H](C[C@H]4[C@H]5CC=C6C[C@@H](O)CC[C@]6(C)[C@@H]5C[C@@H](O)[C@]34C)N2C1 | nt | -9 | nt | nt | nt | 62*
O=C(c1ccc(Cn2cc([N+](=O)[O-])cn2)o1)N1N=C(C(F)F)CC1(O)C(F)F (stereo not drawn) | nt | -6 | nt | 1 | -22 | 4
SMILES | Pf gametocyte | EP2 mod | S1P3 antagonist | S1P4 ag | S1P4 antagonist | PGE2 EP2 inh
CCN1/C(=C/c2ccc3cc(OC)ccc3[n+]2CC)Sc2cc(C)ccc21 | nt | -94 | nt | nt | nt | 64*
Cc1ccccc1NC(=O)CSc1nc(N)cc(N)n1 | nt | 1 | nt | nt | nt | 8
COCC(C)NC(=O)c1cnn2c(C(F)F)cc(-c3ccc(C)cc3)nc12 (stereo not drawn) | nt | 3 | nt | nt | nt | 7
O=[N+]([O-])c1ccc2c(c1)nnn2-c1ccccc1 | -5 | nt | nt | nt | nt | nt
CC1CCCN(CC(O)CN)C1 (stereo not drawn) | 47* | 20 | nt | 2 | -3 | 4
O=c1oc2cc(O)c(Cl)cc2c2ccccc12 | 10 | 61* | 0 | 2 | -4 | 29
CCOC(=O)c1sc(-c2ccc(OC)cc2)cc1NC(C)=O | 21 | 13 | -6 | 0 | 0 | 40*
CCOC(=O)C1=C(C)NC(=S)NC1c1ccc(OCc2ccccc2)c(OC)c1 (stereo not drawn) | nt | 27 | nt | nt | nt | 12
N=C1/C(=C\c2ccc(-c3cccc(C(=O)O)c3)o2)C(=O)N=C2SC=C(c3ccccc3)N12 | 6 | -50 | -9 | 2 | -5 | 59*
COc1ccc2c(c1)c1ccc3c(c1n2C)C(=O)C=CC3=O | nt | -36 | 9 | 7 | 11 | 62*
O=[N+]([O-])c1ccc(C2=Nn3c(nnc3-c3ccc(Cl)cc3)SC2)o1 | nt | -31 | nt | nt | nt | 73*
CCCOc1ccc(N2CC(C(=O)Nc3cccc(C)n3)CC2=O)cc1 (stereo not drawn) | nt | -16 | nt | nt | nt | 15
CCOC(=O)CSC1=Nc2ccccc2C2=NC(CC(=O)NCc3ccc4c(c3)OCO4)C(=O)N12 (stereo not drawn) | -9 | 1 | 4 | 72* | 10 | 11
CCOc1cc(/C=N/NC(=O)Cn2nc([N+](=O)[O-])cc2C)cc(Br)c1OCc1ccccc1F | 1 | 3 | nt | -2 | -3 | 1
CN(Cc1ccccc1)c1nc2c(c(=O)[nH]c(=O)n2C)n1Cc1cccc2ccccc12 | nt | -4 | nt | nt | nt | 11
O=C(O)c1cc2c(ccc3ccccc32)oc1=O | 0 | 5 | nt | -1 | 12 | 4
O=C(Nc1nnc(-c2ccco2)s1)c1ccccc1 | nt | 32 | -3 | 0 | -19 | 46*
CCc1cccc(Nc2c(CC)c(C)nc3ncnn23)c1 | nt | -19 | nt | nt | nt | 5
Oc1nc(Nc2ccccc2)sc1/C=C1\C=Nc2ccccc21 | 2 | -64 | 3 | 1 | 5 | 72*
COc1cc2c(cc1CN(Cc1ccc3c(c1)OCO3)CC(C)O)OCO2 (stereo not drawn) | nt | -26 | nt | nt | nt | 0
CCN(CC)S(=O)(=O)c1ccc(-c2nnc(SCc3nnc(-c4ccccc4)o3)o2)cc1 | nt | 26 | -2 | 2 | -1 | 105*
O=C(NC1CC1)[C@H]1C=CCN1C(=O)c1ccc(F)cc1F | nt | -15 | nt | nt | nt | 11
COc1ccc(C2=NN(C(=O)CN3CCCCC3)C(c3ccc(OC)cc3)C2)cc1 (stereo not drawn) | -184 | 0 | 9 | -1 | 18 | 5
O=C(Cn1nc2c3ccccc3ncn2c1=O)N1CCCCC1 | nt | -2 | nt | nt | nt | nt
Cc1cc2ccccc2nc1SCC(=O)c1ccccc1 | nt | 81* | nt | nt | nt | 9
SMILES | Pf gametocyte | EP2 mod | S1P3 antagonist | S1P4 ag | S1P4 antagonist | PGE2 EP2 inh
C/C(N[O-])=C(\C)[N+]([O-])=[Rh][Cl].CC(=N\[O-])/C(C)=N/[O-].NC(N)=[SH+] | nt | 26 | nt | nt | nt | 49*
CCOc1ccc(S(=O)(=O)NCc2ccncc2)cc1 | 0 | -6 | nt | -2 | -5 | 6
Cc1nc(SCC(=O)N(C(C)C)C(C)C)c2c(C)c(C)sc2n1 | nt | -4 | nt | nt | nt | 12
C[C@H](Oc1ccc(Oc2cnc3ccc(Cl)cc3n2)cc1)C(=O)O | nt | 9 | nt | nt | nt | 46*
O=C(Nc1ccc(S(=O)(=O)N2CCCCCC2)cc1)C1COc2ccccc2O1 (stereo not drawn) | nt | -80 | nt | nt | nt | 12
COc1ccc(NC(=O)/C(Cl)=C(/Cl)S(=O)Cc2ccccc2Cl)cn1 (stereo not drawn) | nt | -81 | 47* | -6 | 102* | 52*
COc1ccc(OC)c(C(=O)CSc2nnc(-c3cccs3)n2C)c1 | nt | 6 | -32 | 1 | -21 | 0
O=C(Nc1nc2ccsc2c(=O)s1)c1ccc(Cl)cc1 | -2 | -4 | -1 | 1 | -21 | 43*
